Laboratory results as given in PubChem BioAssay.
Calls of active or inactive are those of the source. Unless noted, how the calls were made is not given here.

What was measured:
[1] = resazurin metabolic signal in HepG2 cells – cell-based, resazurin fluorescence, 24 h, PK04 Diversity Set, profiling panel (AID 1172); details: HepG2 viability, higher = more signal
[2] = budding yeast growth changes without added modifier – OD600, strain BY4716, 24 h, basal condition, primary screen (AID 1173); details: S. cerevisiae BY4716 growth, OD600, 24 h; higher = more signal, called active from +8 up or from −8 down
[3] = viability profiling in MM1S myeloma cells – cell-based, resazurin fluorescence, basal, 24 h, PK04 Diversity Set, profiling panel (AID 1174); details: higher = more signal, called active from +8 up or from −8 down;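 further: MM1S multiple myeloma cell line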
[4] = biological target: Dihydroorotate dehydrogenase (quinone), mitochondrial (Plasmodium falciparum (isolate 3D7)) (UniProt Q08210); experiment: inhibition of P. falciparum DHODH – biochemical, C-terminal His tag, absorbance 600 nm, primary screen (AID 1175); details: PfDHODH enzyme, DCIP absorbance 600 nm; higher = more signal, called active from +8 up or from −8 down;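 further: recombinant parasite enzyme with a five histidine tag at its C terminus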
Sequence of Dihydroorotate dehydrogenase (quinone), mitochondrial (Plasmodium falciparum (isolate 3D7)) (Q08210 whole entry, looked up): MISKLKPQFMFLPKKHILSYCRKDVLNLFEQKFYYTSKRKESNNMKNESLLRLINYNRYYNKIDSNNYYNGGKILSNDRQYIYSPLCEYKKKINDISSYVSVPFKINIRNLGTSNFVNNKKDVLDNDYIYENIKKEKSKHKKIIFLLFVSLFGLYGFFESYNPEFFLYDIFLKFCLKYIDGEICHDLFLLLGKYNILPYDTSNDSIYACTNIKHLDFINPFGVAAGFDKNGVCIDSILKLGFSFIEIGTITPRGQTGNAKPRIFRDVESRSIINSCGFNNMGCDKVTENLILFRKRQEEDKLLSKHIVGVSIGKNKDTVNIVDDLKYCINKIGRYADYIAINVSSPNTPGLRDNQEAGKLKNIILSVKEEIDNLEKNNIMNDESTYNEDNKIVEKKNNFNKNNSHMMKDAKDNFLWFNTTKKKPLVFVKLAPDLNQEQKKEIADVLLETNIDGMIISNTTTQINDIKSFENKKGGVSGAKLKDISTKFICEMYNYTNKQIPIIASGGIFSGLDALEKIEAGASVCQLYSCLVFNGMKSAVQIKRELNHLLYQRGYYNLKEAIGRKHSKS

[5] = inhibition of PAO1 biofilm formation – strain PAO1, LB-PBS medium, absorbance 600 nm, primary screen (AID 1176); details: P. aeruginosa PAO1 growth/biofilm, A600, 12 h; higher = more signal
[6] = growth modulation of vineyard yeast isolate – strain RM11-1a, OD600, basal, 24 h, primary screen (AID 1177);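 further: cultures grown under basal conditions with no added stressor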; details: S. cerevisiae RM11-1a growth, OD600, 24 h; higher = more signal, called active from +8 up or from −8 down
[7] = growth of efflux-deficient E. coli DRC39 – strain DRC39, OD650, 24 h, E. coli filamentation inducers, primary screen (AID 1178);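 further: growth measured as culture turbidity by optical density at 650 nm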; details: E. coli DRC39 acrAB, higher = more signal, called active from +8 up or from −8 down
[8] = growth of efflux-deficient E. coli DRC39 – strain DRC39, OD650, 48 h, E. coli filamentation inducers, primary screen (AID 1179);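 further: screen aims at cell division blockers that make cells filament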; details: E. coli DRC39 delta-acrAB growth, higher = more signal, called active from +8 up or from −8 down
[9] = viability profiling in RPMI8226 myeloma cells – cell-based, resazurin fluorescence, basal, 24 h, PK04 Diversity Set, profiling panel (AID 1180); details: higher = more signal;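 further: RPMI8826 multiple myeloma cell line at 5000 cells per well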
[10] = biological target: E3 ubiquitin-protein ligase XIAP (Homo sapiens) (UniProt P98170); experiment: small molecules binding XIAP protein – biophysical, small-molecule microarray, fluorescence 635 nm, primary screen (AID 1181); details: higher = more signal;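 further: score merges 667 nm emission and signal to noise over triplicate slides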
Sequence of E3 ubiquitin-protein ligase XIAP (Homo sapiens) (P98170 whole entry, looked up, the tested form may be a part): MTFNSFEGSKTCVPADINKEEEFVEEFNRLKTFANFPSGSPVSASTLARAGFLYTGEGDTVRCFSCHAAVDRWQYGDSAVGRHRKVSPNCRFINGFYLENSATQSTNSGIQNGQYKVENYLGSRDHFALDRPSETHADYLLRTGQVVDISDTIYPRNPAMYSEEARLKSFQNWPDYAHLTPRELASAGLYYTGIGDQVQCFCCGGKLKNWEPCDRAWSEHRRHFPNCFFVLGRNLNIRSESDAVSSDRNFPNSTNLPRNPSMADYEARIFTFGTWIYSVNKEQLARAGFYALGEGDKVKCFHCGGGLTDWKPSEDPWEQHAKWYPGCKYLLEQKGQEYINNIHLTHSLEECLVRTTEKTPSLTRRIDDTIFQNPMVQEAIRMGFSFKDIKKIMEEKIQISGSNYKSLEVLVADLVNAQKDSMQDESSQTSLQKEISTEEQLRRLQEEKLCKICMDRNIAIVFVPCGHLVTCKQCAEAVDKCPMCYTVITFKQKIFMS

[11] = tested on: XIP peptide (Xip251-270) binding; experiment: XIP fragment 251-270 binding compounds – biochemical, small-molecule microarray, fluorescence 635/667 nm, 0.1 µg/mL protein, primary screen (AID 1182); details: fluorescent protein binding, 635 nm, higher = more signal, called active from +8 up or from −8 down
XIP peptide (Xip251-270) = experiment: compounds binding XIP fragment 251-270 – biochemical, small-molecule microarray, fluorescence 635/667 nm, 0.5 µg/mL protein, primary screen (AID 1183); details: fluorescence 635 nm, higher = more signal
[12] = blood-stage malaria parasite viability loss – strain 3D7, DAPI fluorescence, 100 nL, primary screen (AID 1184);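 further: parasites grown inside human red blood cells in medium with human serum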; details: P. falciparum 3D7 growth, 3 d, higher = more signal
[13] = biological target: Homeobox protein Hox-A13 (Mus musculus) (UniProt Q62424); experiment: disruptors of Hoxa13 oligonucleotide interaction – biochemical, fluorescence polarization, labeled oligonucleotide, primary screen (AID 1185); details: Hoxa13:DNA binding, 15 min, higher = more signal, called active from +8 up or from −8 down
Sequence of Homeobox protein Hox-A13 (Mus musculus) (Q62424 whole entry, looked up): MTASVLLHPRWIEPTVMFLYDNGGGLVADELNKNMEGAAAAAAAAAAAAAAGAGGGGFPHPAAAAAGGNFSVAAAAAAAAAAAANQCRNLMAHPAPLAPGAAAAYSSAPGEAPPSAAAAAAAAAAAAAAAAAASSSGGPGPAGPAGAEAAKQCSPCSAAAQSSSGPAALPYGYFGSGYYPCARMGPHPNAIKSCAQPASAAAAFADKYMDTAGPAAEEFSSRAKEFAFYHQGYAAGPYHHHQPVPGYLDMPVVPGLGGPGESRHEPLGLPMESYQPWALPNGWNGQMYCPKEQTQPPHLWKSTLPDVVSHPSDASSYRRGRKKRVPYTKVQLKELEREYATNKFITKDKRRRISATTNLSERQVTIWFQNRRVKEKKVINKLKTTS

[14] = blockers of DNA damage checkpoint Chk1 activation – imaging, HeLa, hydroxyurea, phospho-Chk1 antibody, percent positive cells, primary screen (AID 1186); details: hydroxyurea-induced phospho-Chk1 immunofluorescence imaging, higher = more signal
[15] = blockers of DNA damage checkpoint Chk1 activation – imaging, HeLa, hydroxyurea, phospho-Chk1 nuclear intensity, primary screen (AID 1187); details: hydroxyurea-induced phospho-Chk1 immunofluorescence imaging, higher = more signal

Structure (SMILES)	z-score [1]	z-score [2]	z-score [3]	composite z-score [4]	z-score [5]	z-score [6]	z-score [7]	z-score [8]	z-score [9]	composite z-score [10]	composite z-score [11]	composite z-score (XIP peptide (Xip251-270))	z-score [12]	z-score [13]	z-score [14]	z-score [15]
C=CCN1Cc2ccccc2[C@@H]2OC(c3ccc(OCCCO)cc3)=N[C@]2(CCS(=O)(=O)c2ccccc2)C1=O	0.277	1.28 (inactive)	-0.751 (inactive)	0.651 (inactive)	1.4 (inactive)	1.38 (inactive)	0.61 (inactive)	0.713 (inactive)	-0.764	-0.123	0.3 (inactive)	0.799	-2.3	-2.43 (inactive)	-0.386 (inactive)	-0.386 (inactive)
COc1cc(CO)cc(I)c1O[C@H]1C=C(C(=O)NCCO)C[C@@H](NC[C@@H]2CCCO2)[C@@H]1O	0.773	-0.813 (inactive)	-0.292 (inactive)	0.459 (inactive)	0.0694 (inactive)	0.683 (inactive)	1.16 (inactive)	0.915 (inactive)	0.577	-0.13	0.546 (inactive)	0.711	-1.22	-6.95 (inactive)	-0.399 (inactive)	-1.01 (inactive)
CC(C)CN1C(=O)[C@@]2(c3ccc([N+](=O)[O-])cc3)CC(=O)N(C3CCCCC3)[C@@H]2c2ccc(CO)cc21	-0.321	0.669 (inactive)	-0.248 (inactive)	-13.6 (active)	0.292 (inactive)	0.488 (inactive)	0.0743 (inactive)	0.922 (inactive)	-0.323	0.119	-0.0685 (inactive)	-0.57	-0.643	-0.113 (inactive)	0.0566 (inactive)	0.558 (inactive)
C[C@H]1C2[C@H](Cc3ccccc3)NC(=O)[C@]23C(=O)NCC(=O)N2CCC[C@H]2C(=O)NC/C=C/CCC/C=C/C3[C@@H]2O[C@]12C (some centres undefined)	-1.11	-1.17 (inactive)	-0.111 (inactive)	-0.0305 (inactive)	-0.578 (inactive)	-0.0879 (inactive)	1.2 (inactive)	0.601 (inactive)	0.277	-0.152	-0.416 (inactive)	-0.56	-1.48	-3.96 (inactive)	0.0614 (inactive)	0.0823 (inactive)
CCOc1ccc(N2C(=O)CSC2c2cccc([N+](=O)[O-])c2)cc1 (centres undefined)	0.296	0.269 (inactive)	-0.0959 (inactive)	-0.274 (inactive)	-0.0902 (inactive)	0.791 (inactive)	0.754 (inactive)	0.908 (inactive)	-0.0239	-0.183	0.115 (inactive)	0.193	0.268	-0.0449 (inactive)	-0.139 (inactive)	-0.0398 (inactive)
CC(c1ccccc1)C(O)C1C=CC2C(=O)N(C)C(=O)C2N1NC(=O)OC(C)(C)C (centres undefined)	-0.67	-0.424 (inactive)	-0.267 (inactive)	-0.14 (inactive)	0.903 (inactive)	0.732 (inactive)	-0.182 (inactive)	-0.339 (inactive)	0.15	0.184	2.04 (inactive)	0.63	1.05	-2.6 (inactive)	-0.129 (inactive)	-0.0976 (inactive)
C#CCN1[C@H](/C=C/C2CC2)[C@H](Cc2ccccc2)OC(=O)[C@@H]1Cc1ccccc1	0.512	0.169 (inactive)	0.214 (inactive)	-0.627 (inactive)	-0.283 (inactive)	0.0319 (inactive)	-0.463 (inactive)	-0.144 (inactive)	0.454	0.0853	1.42 (inactive)	0.513	-0.568	-0.837 (inactive)	-0.315 (inactive)	-0.418 (inactive)
CC(C)[Si](C#C[Si](C(C)C)(C(C)C)C(C)C)(O[C@H](C)c1cn(Cc2ccccc2)nn1)C(C)C	0.0403	0.745 (inactive)	1.74 (inactive)	-0.348 (inactive)	0.419 (inactive)	-0.0006 (inactive)	-0.118 (inactive)	0.164 (inactive)	0.776	0.013	-0.0845 (inactive)	0.0972	1.59	-0.236 (inactive)	-0.175 (inactive)	-0.288 (inactive)
COc1ccc(C(O)C2C=CC3C(=O)N(C)C(=O)C3N2NC(=O)OC(C)(C)C)c2ccccc12 (centres undefined)	-1.78	-1.15 (inactive)	-0.0317 (inactive)	0.799 (inactive)	0.503 (inactive)	1.06 (inactive)	-0.45 (inactive)	-0.765 (inactive)	-0.993	-0.193	0.661 (inactive)	0.744	-0.526	-4.22 (inactive)	0.667 (inactive)	0.704 (inactive)
CCCC=C(CCC)[C@@H](NC(=O)OCC(C)C)c1ccccc1	-0.624	1.08 (inactive)	-0.863 (inactive)	-4.03 (inactive)	2.77 (inactive)	0.396 (inactive)	-0.526 (inactive)	-1.64 (inactive)	0.0342	-0.0852	-0.0053 (inactive)	0.45	-1.02	2.97 (inactive)	0.714 (inactive)	0.115 (inactive)
CCCC[C@@H]1C[C@H]1[C@@H](NC(=O)c1cccnc1)c1ccc(Cl)cc1	0.562	-6.77 (inactive)	-0.731 (inactive)	0.303 (inactive)	-0.0019 (inactive)	-2.78 (inactive)	0.014 (inactive)	-0.0491 (inactive)	-0.663	-0.0948	-1.19 (inactive)	-1.83	-0.577	1.33 (inactive)	-0.308 (inactive)	-0.437 (inactive)
CN1C(=O)C2C=CC(C(O)c3c(F)cccc3Cl)N(NC(=O)OC(C)(C)C)C2C1=O (centres undefined)	-0.417	0.357 (inactive)	-0.414 (inactive)	0.17 (inactive)	0.791 (inactive)	0.0301 (inactive)	-0.775 (inactive)	-0.181 (inactive)	-0.301	0.0951	1.69 (inactive)	0.836	0.436	-1.51 (inactive)	0.0188 (inactive)	0.0545 (inactive)
[N-]=[N+]=NCc1ccccc1[C@@H]1OC(c2ccc(OCCCO)cc2)=N[C@]1(CCS(=O)(=O)c1ccccc1)C(N)=O	-0.493	-0.583 (inactive)	-0.163 (inactive)	-0.449 (inactive)	-0.651 (inactive)	0.573 (inactive)	0.0745 (inactive)	0.859 (inactive)	0.0529	0.243	0.57 (inactive)	0.869	-0.397	-3.55 (inactive)	-0.0248 (inactive)	0.227 (inactive)
COC(=O)c1c2oc(c1C(=O)OC)C(=O)NC1(CCCCC1)c1cn(nn1)C[C@H](Cc1ccccc1)NC(=O)N[C@H](CO)CC2	1.68	-0.861 (inactive)	0.911 (inactive)	-0.805 (inactive)	0.383 (inactive)	-0.0499 (inactive)	1.09 (inactive)	1.66 (inactive)	0.456	-0.118	0.064 (inactive)	-0.271	0.196	-4.41 (inactive)	-0.0736 (inactive)	-0.183 (inactive)
CC1CC/C=C\[C@H]2OC34C=CCN(Cn5nnc6ccccc65)C(=O)[C@H]3N(CCCCCO)C(=O)[C@@H]4C2C(=O)O1 (some centres undefined)	0.786	0.0153 (inactive)	-0.88 (inactive)	0.374 (inactive)	0.193 (inactive)	0.0538 (inactive)	0.67 (inactive)	0.434 (inactive)	0.796	-0.148	-0.369 (inactive)	-0.745	-0.585	-3.77 (inactive)	-0.749 (inactive)	-0.2 (inactive)
NC(=O)NCC#Cc1ccc2c(c1)[C@]1(C(=O)N2)[C@H](C(=O)O)[C@H]2C(=O)O[C@H](c3ccccc3)[C@H](c3ccccc3)N2[C@@H]1c1ccc(O)cc1	0.891	-0.0841 (inactive)	0.587 (inactive)	-1.63 (inactive)	0.393 (inactive)	0.0591 (inactive)	-0.131 (inactive)	-0.0796 (inactive)	0.902	0.0043	0.88 (inactive)	0.275	0.137	-5.06 (inactive)	0.0315 (inactive)	0.118 (inactive)
COCCCNC(=O)[C@@]1(Sc2ccc(C)cc2)CC(=O)N(Cc2ccccc2Cl)[C@@H]1c1ccc(CO)cc1	0.683	-0.209 (inactive)	0.306 (inactive)	-1.08 (inactive)	0.366 (inactive)	-0.964 (inactive)	1.08 (inactive)	0.709 (inactive)	0.761	0.145	0.906 (inactive)	0.887	-1.63	-2.28 (inactive)	-0.63 (inactive)	-1.1 (inactive)
COC(=O)[C@@]1(Cc2ccc(F)cc2)[C@H]2c3cc(C(=O)N(C)C)n(Cc4cc(C)n(C)n4)c3C[C@H]2CN1C(=O)c1ccccc1	-0.806	-0.169 (inactive)	-0.943 (inactive)	-0.368 (inactive)	0.495 (inactive)	-0.0352 (inactive)	-0.431 (inactive)	-0.851 (inactive)	-0.856	0.473	0.537 (inactive)	0.801	-0.358	-1.42 (inactive)	0.669 (inactive)	0.333 (inactive)
COCCOC(=O)N1C(=O)[C@@]2(c3cc(C#CCCO)ccc31)[C@H](c1ccc(OCCO)cc1)N1[C@H](c3ccccc3)[C@H](c3ccccc3)OC(=O)[C@H]1[C@@H]2C(N)=O	-0.569	1.67 (inactive)	-0.371 (inactive)	0.561 (inactive)	0.449 (inactive)	3.69 (inactive)	0.315 (inactive)	0.399 (inactive)	-0.103	-0.192	0.464 (inactive)	0.779	-0.222	-1.33 (inactive)	-0.0438 (inactive)	0.51 (inactive)
